Only a selection was taken, and the strongest signals are over-represented in it overall.
Columns and labels:
Experiment in all cases: glycan array binding signal (z-score within array); higher = stronger binding
Settings in all cases: glycan notation: IUPAC condensed, linker removed
[1] = target: Fuc(a1-2)Gal(b1-3)GlcNAc(b1-2)Man(a1-3)[Fuc(a1-2)Gal(b1-3)GlcNAc(b1-2)Man(a1-6)]Man(b1-4)GlcNAc(b1-4)[Fuc(a1-6)]GlcNAc
Summary of the method: (§1)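 Glycan array data were curated from 3228 arrays in the Consortium for Functional Glycomics database and kept only where the protein sequence was available. Glycan names were converted to IUPAC-condensed notation, and columns mapping to the same glycan were averaged. The binding signal is a within-array Z-score, averaged across arrays of the same protein sequence at different concentrations or buffers and across linkers. Negative Z-scores can be read as non-binding.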

[2] = target: Fuc(a1-2)Gal(b1-3)[Fuc(a1-4)]GlcNAc
Summary of the method: as §1

[3] = target: Fuc(a1-2)Gal(b1-3)[Fuc(a1-4)]GlcNAc(b1-2)Man(a1-3)[Fuc(a1-2)Gal(b1-3)[Fuc(a1-4)]GlcNAc(b1-2)Man(a1-6)]Man(b1-4)GlcNAc(b1-4)GlcNAc
Summary of the method: as §1

[4] = target: Fuc(a1-2)Gal(b1-3)[Fuc(a1-4)]GlcNAc(b1-2)Man(a1-6)[Fuc(a1-2)Gal(b1-3)[Fuc(a1-4)]GlcNAc(b1-2)Man(a1-3)]Man(b1-4)GlcNAc(b1-4)[Fuc(a1-6)]GlcNAc
Summary of the method: as §1

[5] = target: Fuc(a1-2)Gal(b1-4)[Fuc(a1-3)]GlcNAc(b1-2)Man(a1-6)[Fuc(a1-2)Gal(b1-4)[Fuc(a1-3)]GlcNAc(b1-2)Man(a1-3)]Man(b1-4)GlcNAc(b1-4)[Fuc(a1-6)]GlcNAc
Summary of the method: as §1

[6] = target: Fuc(a1-2)Gal(b1-4)[Fuc(a1-3)]GlcNAc(b1-3)Gal(b1-4)[Fuc(a1-3)]GlcNAc(b1-3)Gal(b1-4)[Fuc(a1-3)]GlcNAc
Summary of the method: as §1

[7] = target: Fuc(a1-2)Gal(b1-4)[Fuc(a1-3)]GlcNAc(b1-3)GalNAc
Summary of the method: as §1

Fuc(a1-2)[Gal(a1-3)]Gal = target: Fuc(a1-2)[Gal(a1-3)]Gal
Summary of the method: as §1

[8] = target: Fuc(a1-2)[Gal(a1-3)]Gal(b1-4)GlcNAc(b1-2)Man(a1-3)[Fuc(a1-2)[Gal(a1-3)]Gal(b1-4)GlcNAc(b1-2)Man(a1-6)]Man(b1-4)GlcNAc(b1-4)GlcNAc
Summary of the method: as §1

[9] = target: Fuc(a1-2)[GalNAc(a1-4)]Gal(b1-4)GlcNAc
Summary of the method: as §1

[10] = target: Fuc(a1-3)[Gal(b1-4)]GlcNAc(b1-2)Man(a1-3)[Fuc(a1-3)[Gal(b1-4)]GlcNAc(b1-2)Man(a1-6)]Man(b1-4)GlcNAc(b1-4)[Fuc(a1-6)]GlcNAc
Summary of the method: as §1

[11] = target: Fuc(a1-3)[Gal(b1-4)]GlcNAc(b1-3)GalNAc
Summary of the method: as §1

[12] = target: Fuc(a1-3)[Gal3S(b1-4)]GlcNAc
Summary of the method: as §1

[13] = target: Gal(a1-3)Gal(b1-4)[Fuc(a1-3)]GlcNAc(b1-2)Man(a1-3)[Gal(a1-3)Gal(b1-4)[Fuc(a1-3)]GlcNAc(b1-2)Man(a1-6)]Man(b1-4)GlcNAc(b1-4)GlcNAc
Summary of the method: as §1

Gal(b1-2)Gal = target: Gal(b1-2)Gal
Summary of the method: as §1

[14] = target: Gal(b1-3)GalNAc(b1-3)Gal(a1-4)Gal(b1-4)Glc
Summary of the method: as §1

[15] = target: Gal(b1-3)[Fuc(a1-4)]GlcNAc(b1-3)Gal(b1-3)[Fuc(a1-4)]GlcNAc
Summary of the method: as §1

[16] = target: Gal(b1-4)GlcNAc(b1-2)Man(a1-3)[Gal(b1-4)GlcNAc(b1-2)Man(a1-6)]Man(b1-4)GlcNAc(b1-4)GlcNAc
Summary of the method: as §1

[17] = target: Gal(b1-4)GlcNAc(b1-2)Man(a1-3)[GlcNAc(b1-2)Man(a1-6)]Man(b1-4)GlcNAc(b1-4)GlcNAc
Summary of the method: as §1

[18] = target: Gal(b1-4)GlcNAc(b1-2)Man(a1-3)[Man(a1-6)]Man(b1-4)GlcNAc(b1-4)GlcNAc
Summary of the method: as §1

Gal3S6S(b1-4)GlcNAc = target: Gal3S6S(b1-4)GlcNAc
Summary of the method: as §1

Gal6P(b1-4)GlcNAc = target: Gal6P(b1-4)GlcNAc
Summary of the method: as §1

GalNAc(a1-3)Gal = target: GalNAc(a1-3)Gal
Summary of the method: as §1

GalNAc(b1-3)Gal = target: GalNAc(b1-3)Gal
Summary of the method: as §1

GalNAc(b1-4)Gal(b1-4)Glc = target: GalNAc(b1-4)Gal(b1-4)Glc
Summary of the method: as §1

[19] = target: Glc(a1-4)Glc(a1-4)Glc(a1-4)Glc
Summary of the method: as §1

[20] = target: GlcNAc(a1-4)Gal(b1-4)GalNAc
Summary of the method: as §1

GlcNAc(b1-3)Gal = target: GlcNAc(b1-3)Gal
Summary of the method: as §1

[21] = target: GlcNAc(b1-3)[GlcNAc(b1-4)][GlcNAc(b1-6)]GlcNAc
Summary of the method: as §1

Kdn(a2-6)Gal(b1-4)GlcNAc = target: Kdn(a2-6)Gal(b1-4)GlcNAc
Summary of the method: as §1

Man(a1-2)Man(a1-3)Man = target: Man(a1-2)Man(a1-3)Man
Summary of the method: as §1

[22] = target: Neu5Ac(a2-3)Gal(b1-3)GalNAc(b1-4)[Neu5Ac(a2-3)]Gal(b1-4)Glc
Summary of the method: as §1

[23] = target: Neu5Ac(a2-3)Gal(b1-3)[Fuc(a1-4)]GlcNAc
Summary of the method: as §1

[24] = target: Neu5Ac(a2-3)Gal(b1-3)[Neu5Ac(a2-3)Gal(b1-4)]GlcNAc
Summary of the method: as §1

[25] = target: Neu5Ac(a2-3)Gal(b1-4)GlcNAc
Summary of the method: as §1

[26] = target: Neu5Ac(a2-3)Gal(b1-4)GlcNAc(b1-2)Man(a1-3)[GlcNAc(b1-2)Man(b1-4)GlcNAc(b1-2)Man(a1-6)]Man(b1-4)GlcNAc(b1-4)GlcNAc
Summary of the method: as §1

[27] = target: Neu5Ac(a2-3)Gal(b1-4)[Fuc(a1-3)]GlcNAc6S
Summary of the method: as §1

[28] = target: Neu5Ac(a2-3)Gal6S(b1-4)GlcNAc
Summary of the method: as §1

[29] = target: Neu5Ac(a2-3)[GalNAc(b1-4)]Gal(b1-4)GlcNAc(b1-3)GalNAc
Summary of the method: as §1

Neu5Ac(a2-6)Gal(b1-4)Glc = target: Neu5Ac(a2-6)Gal(b1-4)Glc
Summary of the method: as §1

[30] = target: Neu5Ac(a2-6)Gal(b1-4)GlcNAc(b1-2)Man(a1-3)[GlcNAc(b1-2)Man(a1-6)]Man(b1-4)GlcNAc(b1-4)GlcNAc
Summary of the method: as §1

[31] = target: Neu5Ac(a2-6)Gal(b1-4)GlcNAc(b1-3)Gal(b1-4)GlcNAc(b1-3)Gal(b1-4)GlcNAc
Summary of the method: as §1

[32] = target: Neu5Ac(a2-6)GlcNAc(b1-4)GlcNAc
Summary of the method: as §1

[33] = target: Neu5Ac(a2-8)Neu5Ac(a2-8)Neu5Ac
Summary of the method: as §1

Neu5Ac(b2-6)GalNAc = target: Neu5Ac(b2-6)GalNAc
Summary of the method: as §1

[34] = target: Neu5Gc(b2-6)Gal(b1-4)GlcNAc
Summary of the method: as §1

B1: Strep tagII-anxA1 (Homo sapiens), P04083 (protein)
chain: MAMVSEFLKQAWFIENEEQEYVQTVKSSKGGPGSAVSPYPTFNPSSDVAALHKAIMVKGVDEATIIDILTKRNNAQRQQIKAAYLQETGKPLDETLKKALTGHLEEVVLALLKTPAQFDADELRAAMKGLGTDEDTLIEILASRTNKEIRDINRVYREELKRDLAKDITSDTSGDFRNALLSLAKGDRSEDFGVNEDLADSDARALYEAGERRKGTDVNVFNTILTTRSYPQLRRVFQKYTKYSKHDMNKVLDLELKGDIEKCLTAIVKCATSKPAFFAEKLHQAMKGVGTRHKALIRIMVSRSEIDMNDIKAFYQKMYGISLCQAILDETKGDYEKILVALCGGN
glycan array binding signal (z-score) [1]: 0.314 | glycan array binding signal (z-score) [2]: 5.05 | glycan array binding signal (z-score) [3]: 10.7 | glycan array binding signal (z-score) [4]: 3.12 | glycan array binding signal (z-score) [5]: 3.12 | glycan array binding signal (z-score) [6]: 0.054 | glycan array binding signal (z-score) [7]: -0.317 | glycan array binding signal (z-score) (Fuc(a1-2)[Gal(a1-3)]Gal): -0.612 | glycan array binding signal (z-score) [8]: 1.69 | glycan array binding signal (z-score) [9]: -0.304 | glycan array binding signal (z-score) [10]: 2.81 | glycan array binding signal (z-score) [11]: -0.209 | glycan array binding signal (z-score) [12]: 0.479 | glycan array binding signal (z-score) [13]: 3.62 | glycan array binding signal (z-score) (Gal(b1-2)Gal): -0.402 | glycan array binding signal (z-score) [14]: -0.44 | glycan array binding signal (z-score) [15]: -0.366 | glycan array binding signal (z-score) [16]: -0.682 | glycan array binding signal (z-score) [17]: -0.567 | glycan array binding signal (z-score) [18]: 1.08 | glycan array binding signal (z-score) (Gal3S6S(b1-4)GlcNAc): 0.386 | glycan array binding signal (z-score) (Gal6P(b1-4)GlcNAc): -0.017 | glycan array binding signal (z-score) (GalNAc(a1-3)Gal): 0.67 | glycan array binding signal (z-score) (GalNAc(b1-3)Gal): -0.664 | glycan array binding signal (z-score) (GalNAc(b1-4)Gal(b1-4)Glc): 1.79 | glycan array binding signal (z-score) [19]: 3.56 | glycan array binding signal (z-score) [20]: 2.68 | glycan array binding signal (z-score) (GlcNAc(b1-3)Gal): -0.607 | glycan array binding signal (z-score) [21]: 2.8 | glycan array binding signal (z-score) (Kdn(a2-6)Gal(b1-4)GlcNAc): -0.606 | glycan array binding signal (z-score) (Man(a1-2)Man(a1-3)Man): -0.123 | glycan array binding signal (z-score) [22]: -0.502 | glycan array binding signal (z-score) [23]: -0.529 | glycan array binding signal (z-score) [24]: -0.763 | glycan array binding signal (z-score) [25]: -0.209 | glycan array binding signal (z-score) [26]: -0.74 | glycan array binding signal (z-score) [27]: -0.736 | glycan array binding signal (z-score) [28]: -0.312 | glycan array binding signal (z-score) [29]: -0.294 | glycan array binding signal (z-score) (Neu5Ac(a2-6)Gal(b1-4)Glc): 0.446 | glycan array binding signal (z-score) [30]: -0.496 | glycan array binding signal (z-score) [31]: 0.122 | glycan array binding signal (z-score) [32]: -0.032 | glycan array binding signal (z-score) [33]: -0.49 | glycan array binding signal (z-score) (Neu5Ac(b2-6)GalNAc): -0.503 | glycan array binding signal (z-score) [34]: -0.654
